AMA1 RON2 block – AMA1-RON2 (P. falciparum) interaction inhibition | AlphaScreen AMA1-biotinylated RON2 peptide binding | Potency, µM (titrated, usually from 58.2 µM), actives largely listed as inhibitors | hit rate 0.2% among 360,000; note: nearly all actives have a fitted effect of over 45% in size
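AMA1 (3D7) with his tag at 25 nM final met compounds first, then biotinylated RON2 peptide at 25 nM; detection used donor plus acceptor beads, 10 µg/mL apiece, read by AlphaScreen after 30 min at room temperature.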
Pf growth 96h – inhibits malaria parasite growth, 96 h. Potency, µM (titrated, usually from 28.7 µM), hits mostly inhibitors. P. falciparum luciferase reporter growth, 96 h. AID 504834. hit rate 6.9% among 320,000
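96 h incubation, 37 C, 5% CO2, of luciferase-reporter P. falciparum-infected RBCs (2% hematocrit, 0.05% parasitemia final) with test compounds; endpoint luminescence.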
Shiga inhibitor – Shiga toxin inhibition. Vero cells, Shiga toxin protein synthesis inhibition reporter. inhibition, % at 38.7 µM. hit rate 9.2% among 290,000. AID 2315; in the data active = inhibition mostly above about 28%, no sharp cut-off; inactive = mostly below about 43%
HCV inhibitor – blocks hepatitis C virus. hit rate 3.4% among 340,000. Huh7.5.1 HCVcc-Cre infection, luciferase reporter, 44 h. Potency, µM (doses to about 41.8 µM), hits mostly inhibitors
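Cells seeded at 1,000/well and cultured 4 h, then compounds added followed by HCVcc-Cre virus (~0.5 moi). After 44 h further culture, luciferase substrate was added, plates held 15 min at room temperature, and luminescence read for 15 sec.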
Pf growth 48h – P. falciparum growth inhibition at 48 hours (one generation); hit rate 5.9% among 310,000; Potency, µM (titrated, usually from 28.7 µM), usual class: inhibitors; P. falciparum luciferase growth in erythrocytes, 48 h
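Here the parasites carry a stable luciferase gene and grow inside erythrocytes in Albumax-based RPMI medium with compound for one erythrocytic cycle. Activity is scored as loss of luminescent signal.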
CHX counter – counter-screen for Shiga toxin inhibitors: cycloheximide protein synthesis inhibition. cell reporter, cycloheximide protein synthesis inhibition counterscreen. max response, %. hit rate 12% among 300,000. AID 2314; in the data active = max response mostly above about 13%, no sharp cut-off; inactive = mostly below about 14%; note: read at 38.3 µM for the half of the compounds with a filed dose
Numbers stand for hits; n = inactive; u = inconclusive; x = no result shown; + = active, no number; [ ] = remark or other dose. Shown are actives, neighbours in structure and some others; about 21% of the full set was active somewhere. Unless noted, calls come from the whole dose curve; as a rule, active = well fitted curve in the direction sought with a large enough effect; inconclusive = small, poorly fitted or top-dose-only effect, or another doubt; inactive = no such curve, though single readings can be large; an effect the other way counts as inactive or inconclusive.

SMILES	AMA1 RON2 block	Pf growth 96h	Shiga inhibitor	HCV inhibitor	Pf growth 48h	CHX counter
COCCN1C(=O)c2ccccc2C1c1nnnn1Cc1ccccc1 (stereo unspecified)	n	x	x	x	x	x
COc1cccc(C=C2Cc3ccccc3C2=O)c1	n	x	x	x	x	x
c1ccc(-c2cn3nc(-c4ccccc4)cnc3n2)cc1	n	n	+	n	n	49
COc1cc(OC)cc(C(=O)O/N=C(\N)c2cccc(C)c2)c1	n	n	n	11.2µM	u	n
N/C(=N\OC(=O)c1cccc(F)c1)c1ccccc1	n	u	92.5	n	n	88.3
Cn1c(N2CCCC2)nc2c1c(=O)n(Cc1ccc(Cl)cc1)c(=O)n2C	n	u	n	u	u	n
COc1cc(OC)cc(C(=O)O/N=C(\N)c2ccncc2)c1	n	u	n	n	u	n
C=CCC1NS(=O)(=O)O[C@H](CCCC)[C@@H]1O (stereo partly specified)	n	n	n	n	n	n
O=C(CSc1nnc(-c2ccc(O)cc2)o1)N1CCOCC1	n	x	n	n	n	52.7
O=C(c1cc2c(=O)n3ccccc3nc2s1)N1CCc2ccccc2C1	x	u	n	x	n[5.75 µM]	11
CCc1ccc(-c2cn3nc(C)c(C)nc3n2)cc1	n	n	n	n	n	n
COc1ccccc1C(=O)NCCC(=O)NCC(c1ccc(F)cc1)N1CCOCC1 (stereo unspecified)	n	n	x	n	n	x
COC(=O)[C@]12CCCCC=C1N(Cc1ccc3c(c1)OCO3)C(=O)[C@H](CC(=O)N1CCN(C(=O)C3CC3)CC1)C2	n	x	x	x	x	x
O=C(CSc1nnc(-c2ccccc2Cl)o1)N1CCOCC1	n	n	93.1	n	n	36.0
N/C(=N\N=C\c1ccc(O)c(O)c1)c1nonc1N	n	n	67	n	n	43
Cc1ccc2nc(NC(=O)C3CCN(S(=O)(=O)c4cccc5nsnc45)CC3)sc2c1	n	n	n	u	u	n
Cc1cnn(C(=S)NCc2ccc(Cl)cc2)c1	n	n	n	n	u	n
CCc1nn(-c2ccccc2)c2c1-c1cc(OC)c(OC)cc1C1(N2)C(=O)Nc2ccccc21 (stereo unspecified)	n	2.6µM	n	u	x	n
COc1ccc(-n2cnc3cc(NCc4ccccn4)ccc32)cc1	n	u	n	u	u	n
CC(=O)c1sc(Nc2ccccn2)nc1C	n	n	n	n	n	n
Cc1c(CC(=O)N[C@@H](C)C(=O)O)c(=O)oc2cc3c(cc12)CCC(C)(C)O3	n	n	n	n	n	n
CC1Cc2ccccc2N1C(=O)c1nn(C)cc1Br (stereo unspecified)	n	n	n	n	n	9.3
COC(=O)Cn1cnc2c(cnn2-c2ccccc2)c1=O	n	u	n	n	n	16
O=c1c2ccccc2nc(SCc2nc3ccccc3s2)n1Cc1ccco1	n	n	n	u	n	n
CC(C)(CNC(=O)c1cccc(S(=O)(=O)N2CCCCC2)c1)N1CCOCC1	n	x	x	x	x	x
SMILES	AMA1 RON2 block	Pf growth 96h	Shiga inhibitor	HCV inhibitor	Pf growth 48h	CHX counter
COCCNC(=O)c1ccc2snnc2c1	n	x	n	n	n	n
O=C(Cn1cc(S(=O)(=O)N2CCCC2)c(S(=O)(=O)N2CCCC2)c1)NCc1ccco1	n	u	n	n	u	n
N#Cc1c(Nc2ccccc2)[n+]([O-])c2ccc(Cl)cc2[n+]1[O-]	n	x	x	2.82µM	x	x
c1ccc(-c2ncnc3ccccc23)cc1	n	x	x	n	x	x
O=C(O)C1CC(CCCP(=O)(O)O)CCN1 (stereo unspecified)	x	x	n	x	x	n
O=C(NCCCN1CCOCC1)C(=O)N/N=C/c1c2ccccc2cc2ccccc12	n	u	n	11µM	n	n
CCOC(=O)c1cc(C)n(-c2ccccc2)c1C	u	n	52	n	n	50
COc1ccc(C=CC(=O)c2cc(O)ccc2O)cc1	n	x	x	u	x	x
O=C(Nc1ccccc1)SC1CCCCC1	n	x	x	n	x	x
CCN(CC)S(=O)(=O)c1ccc(C(=O)OCC(=O)Nc2ccc(-c3nc4ccc(C)cc4s3)cc2)cc1	n	n	114.7	u	n	74.5
COc1ccc(S(=O)(=O)Nc2ccccc2-c2nc3ccccc3[nH]c2=O)cc1	n	n	n	u	n	n
COc1ccc(C(=O)/C=C/C(=O)N(Cc2ccc3c(c2)OCO3)C(C(=O)NC2CCCCC2)c2ccncc2)c(O)c1 (stereo unspecified)	n	n	n	u	5.2µM	n
CN(C)c1ccc(NS(=O)(=O)c2cc(Cl)ccc2Cl)cc1	u	u	n	n	n	21
O=S(=O)(/N=C(\c1ccc(F)cc1)N1CCOCC1)c1ccccc1	n	x	x	x	x	x
C[C@H](O)[C@@H]1C(=O)N2CCc3ccc(N4CCN(C)CC4)cc3[C@@H]2C[C@@H]1N(C)C(=O)c1ccc(C#N)cc1	n	x	x	n[8.37 µM]	x	x
CC1=C(C)CC(C(=O)NCC(=O)c2ccccc2)C(C(=O)O)C1 (stereo unspecified)	n	n	70	n	x	40
CCC1CCCCN1CCN1C(=O)C2C(C(=O)Nc3cccc(OC)c3)C3C=CC2(O3)C1C(=O)NC1CCCCC1 (stereo unspecified)	n	n	n	n	8.3µM	n
O=C(O/N=C1\CCCc2ccccc21)c1ccc(F)cc1	n	n	21	n	n	16
COc1ccc(CNc2ccc(C(=O)O)cc2)cc1	n	x	44	n	n	26
COc1ccc(CN2CN(S(=O)(=O)c3ccccc3)c3nc4ccccc4nc32)cc1	n	u	112	n	u	33
CCN(CC(=O)Nc1sc2c(c1C#N)CCC(C)C2)CC(=O)NC1CCS(=O)(=O)C1 (stereo unspecified)	n	11.7µM	42.0	n	n	19.0
O=C(Nc1ccc(F)c(Cl)c1)c1ccc2sc([C@H]3C[C@H](O)[C@@H](CO)O3)nc2c1	n	x	x	x	x	x
Cc1[nH]c2ccc(F)cc2c1CCN(Cc1ccncc1)C(=S)Nc1ccccc1	n	u	n	u	u	n
O=C(Cn1cccc1C(=O)c1ccccc1)NCc1cccc(Cl)c1	n	13µM	53	n	n	32
O=C(Nc1ccccc1O)c1cc2cc(Br)ccc2oc1=O	n	n	114.3	n	n	28.0
COc1ccccc1NC(=O)COc1ccc(C(=O)NCc2ccccc2)cc1OC	n	u	x	u	13µM	x
Cc1ccc(C2C(=O)N(C3CCCC3)CC(=O)N2C2CCCCC2)cc1 (stereo unspecified)	n	u	n	n	x	n
Cc1ccc(C(=O)NCCn2c(N)c(C#N)c3nc4ccccc4nc32)cc1	n	u	n	n	u	n
CC(=O)Nc1cccc(NC(=O)CSc2nc3c(=O)n(C)c(=O)n(C)c3n2C)c1	n	n	x	n	n	x
